Several values for one entry are separate records, joined by “and”; a condition that tells them apart may be missing. Equal entries are not always repeated. The source holds several records for some structures; these can differ, active in one and inactive in another. Activity calls are given as the source filed them. How the source made its calls: active means hit-call score of the fitted dose curve at least 0.9, where 1 is the maximum; inactive means score below 0.9.
Legend:
[1] = read-out: Collagen IV, COL4A1 (gene 1282); experiment: BSK_MyoF_CollagenIV: BioMAP Diversity Plus: MyoF Assay for Collagen IV Biomarker Activity (AID 2284247); details: primary human lung fibroblasts
Outline: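 Primary human lung fibroblasts (MyoF system) dosed 24 h; Collagen IV measured by ELISA. Activity fitted in positive direction against DMSO; cytotoxicity tracked by SRB total-protein staining in parallel cultures.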

[2] = read-out: Monokine induced gamma interferon (MIG), CXCL9 (gene 4283); experiment: BSK_KF3CT_MIG: BioMAP Diversity Plus: KF3CT Assay for Monokine induced gamma interferon (MIG) Biomarker Activity (AID 2284248); details: primary human keratinocytes with fibroblasts
Outline: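 Human keratinocyte plus foreskin fibroblast primary co-culture dosed with test chemical for 24 h; MIG level measured by ELISA and fitted in the positive direction against DMSO as baseline.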

[3] = read-out: Vascular cell adhesion molecule 1 (VCAM1), VCAM1 (gene 7412); experiment: BSK_BF4T_VCAM1: BioMAP Diversity Plus: BF4T Assay for Vascular cell adhesion molecule 1 (VCAM1) Biomarker Activity (AID 2284249); details: primary human bronchial epithelial cells with fibroblasts
Outline: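 Human bronchial epithelial cell and dermal fibroblast co-culture exposed 24 h. VCAM-1 measured by ELISA; parallel SRB total-protein staining for cytotoxicity. Fitted in positive direction relative to DMSO.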

[4] = read-out: Collagen I, COL1A1 (gene 1277); experiment: BSK_hDFCGF_CollagenI: BioMAP Diversity Plus: hDFCGF Assay for Collagen I Biomarker Activity (AID 2284250); details: primary human foreskin fibroblasts
Outline: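 Primary human foreskin fibroblasts exposed to chemical for 24 h; Collagen I levels measured by ELISA. Cytotoxicity checked by SRB total-protein staining in parallel cultures.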

[5] = read-out: Interferon-inducible T-cell alpha chemoattractant (ITAC), CXCL11 (gene 6373); experiment: BSK_hDFCGF_ITAC: BioMAP Diversity Plus: hDFCGF Assay for Interferon-inducible T-cell alpha chemoattractant (ITAC) Biomarker Activity (AID 2284251); details: primary human foreskin fibroblasts
Outline: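 ELISA readout of I-TAC after 24 h chemical exposure; human dermal foreskin fibroblast primary cells. Positive-direction fitting vs DMSO baseline. Parallel SRB total-protein staining (0.1% SRB after 10% TCA fixation, 560 nm) flags cytotoxicity.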

[6] = read-out: Plasminogen activator inhibitor-1 (PAI1), SERPINE1 (gene 5054); experiment: BSK_KF3CT_PAI1: BioMAP Diversity Plus: KF3CT Assay for Plasminogen activator inhibitor-1 (PAI1) Biomarker Activity (AID 2284252); details: primary human keratinocytes with fibroblasts
Outline: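 Human keratinocyte/foreskin fibroblast co-culture dosed for 24 h; PAI-1 measured by ELISA, fitted in positive direction against DMSO baseline. Parallel SRB total-protein staining (0.1% SRB, 560 nm) assesses overt cytotoxicity.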

[7] = read-out: Monocyte Chemoattractant Protein-1 (MCP1), CCL2 (gene 6347); experiment: BSK_IMphg_MCP1: BioMAP Diversity Plus: IMphg Assay for Monocyte Chemoattractant Protein-1 (MCP1) Biomarker Activity (AID 2284253); details: primary human endothelial cells with macrophages
Outline: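 Human venular endothelial cells co-cultured with macrophages; MCP-1 measured by ELISA 24 hours post-dose and fitted against DMSO. Cytotoxicity monitored by SRB total-protein staining in parallel cultures.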

[8] = read-out: Interleukin-8 (IL8), CXCL8 (gene 3576); experiment: BSK_KF3CT_IL8: BioMAP Diversity Plus: KF3CT Assay for Interleukin-8 (IL8) Biomarker Activity (AID 2284254); details: primary human keratinocytes with fibroblasts
Outline: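 Human primary keratinocyte plus foreskin fibroblast co-culture dosed with test chemicals; IL-8 measured by ELISA 24 h after dosing. Activity fitted in the positive direction relative to DMSO negative control.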

[9] = read-out: Plasminogen activator inhibitor-1 (PAI1), SERPINE1 (gene 5054); experiment: BSK_MyoF_PAI1: BioMAP Diversity Plus: MyoF Assay for Plasminogen activator inhibitor-1 (PAI1) Biomarker Activity (AID 2284256); details: primary human lung fibroblasts
Outline: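 ELISA read-out of PAI-1 from primary human lung fibroblast cultures 24 h after dosing; gain-of-signal fit versus DMSO control.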

[10] = read-out: CD69, CD69 (gene 969); experiment: BSK_IMphg_CD69: BioMAP Diversity Plus: IMphg Assay for CD69 Biomarker Activity (AID 2284257); details: primary human endothelial cells with macrophages
Outline: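 Human venular endothelial cells co-cultured with macrophages; CD69 quantified by ELISA 24 h after compound addition. Activity fitted in the positive direction relative to DMSO baseline; cytotoxicity tracked in parallel cultures via SRB total-protein staining.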

[11] = read-out: Eotaxin 3, CCL26 (gene 10344); experiment: BSK_BF4T_Eotaxin3: BioMAP Diversity Plus: BF4T Assay for Eotaxin 3 Biomarker Activity (AID 2284258); details: primary human bronchial epithelial cells with fibroblasts
Outline: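 Co-culture of human bronchial epithelial cells and dermal fibroblasts, exposed to chemicals for 24 h versus DMSO. Eotaxin-3 quantified by ELISA; cytotoxicity checked in parallel cultures by sulforhodamine B total-protein staining.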

[12] = read-out: Monocyte Chemoattractant Protein-1 (MCP1), CCL2 (gene 6347); experiment: BSK_BF4T_MCP1: BioMAP Diversity Plus: BF4T Assay for Monocyte Chemoattractant Protein-1 (MCP1) Biomarker Activity (AID 2284259); details: primary human bronchial epithelial cells with fibroblasts
Outline: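 Co-culture of bronchial epithelial cells and dermal fibroblasts dosed with chemical; MCP-1 measured by ELISA 24 h later. Activity fitted in positive direction versus DMSO; cytotoxicity checked by SRB staining in parallel cultures.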

[13] = read-out: Interleukin-8 (IL8), CXCL8 (gene 3576); experiment: BSK_MyoF_IL8: BioMAP Diversity Plus: MyoF Assay for Interleukin-8 (IL8) Biomarker Activity (AID 2284261); details: primary human lung fibroblasts
Outline: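 ELISA read-out of IL-8 from primary human lung fibroblasts, 24 h post-dose; positive-direction curve fitting relative to DMSO vehicle baseline.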

[14] = read-out: CD90, THY1 (gene 7070); experiment: BSK_BF4T_CD90: BioMAP Diversity Plus: BF4T Assay for CD90 Biomarker Activity (AID 2284262); details: primary human bronchial epithelial cells with fibroblasts
Outline: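 Co-culture of human bronchial epithelial cells and dermal fibroblasts, 24 h compound exposure. Cell-surface CD90 measured by ELISA relative to DMSO; parallel SRB total-protein staining for cytotoxicity.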

[15] = read-out: Interleukin-8 (IL8), CXCL8 (gene 3576); experiment: BSK_BF4T_IL8: BioMAP Diversity Plus: BF4T Assay for Interleukin-8 (IL8) Biomarker Activity (AID 2284263); details: primary human bronchial epithelial cells with fibroblasts
Outline: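 Human bronchial epithelial cells with dermal fibroblasts co-culture; IL-8 measured by ELISA 24 hours after dosing, fitted vs DMSO. Cytotoxicity tracked in parallel cultures by SRB total-protein staining.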

[16] = read-out: Interleukin-1 alpha (IL1a), IL1A (gene 3552); experiment: BSK_BF4T_IL1a: BioMAP Diversity Plus: BF4T Assay for Interleukin-1 alpha (IL1a) Biomarker Activity (AID 2284264); details: primary human bronchial epithelial cells with fibroblasts
Outline: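 Human bronchial epithelial cells co-cultured with dermal fibroblasts, dosed and read at 24 h. Secreted/surface IL-1α quantified by ELISA; gain-of-signal fitted relative to DMSO baseline. Parallel SRB total-protein staining tracked cytotoxicity.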

[17] = read-out: Decorin, DCN (gene 1634); experiment: BSK_MyoF_Decorin: BioMAP Diversity Plus: MyoF Assay for Decorin Biomarker Activity (AID 2284265); details: primary human lung fibroblasts
Outline: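 Human lung fibroblasts in the MyoF system were exposed to compound for 24 h, after which decorin was quantified by ELISA. Activity was fitted in the positive direction relative to DMSO negative control.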

[18] = read-out: Macrophage Inflammatory Protein-1 Alpha (MIP1a), CCL3 (gene 6348); experiment: BSK_IMphg_MIP1a: BioMAP Diversity Plus: IMphg Assay for Macrophage Inflammatory Protein-1 Alpha (MIP1a) Biomarker Activity (AID 2284255); details: primary human endothelial cells with macrophages
Outline: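 Co-culture of human venular endothelial cells and macrophages exposed to compounds for 24 h; MIP-1a measured by ELISA relative to DMSO. Cytotoxicity assessed in parallel cultures by sulforhodamine B total-protein staining at 560 nm.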

[19] = read-out: Intercellular Adhesion Molecule 1 (ICAM1), ICAM1 (gene 3383); experiment: BSK_BF4T_ICAM1: BioMAP Diversity Plus: BF4T Assay for Intercellular Adhesion Molecule 1 (ICAM1) Biomarker Activity (AID 2284260); details: primary human bronchial epithelial cells with fibroblasts
Outline: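 Co-culture of human bronchial epithelial cells and dermal fibroblasts exposed 24 h to chemical; cell-surface ICAM-1 quantified by ELISA. Parallel SRB total-protein staining assessed cytotoxicity; activity fitted relative to DMSO.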

[20] = read-out: KRT18 (gene 3875); experiment: BSK_BF4T_Keratin818: BioMAP Diversity Plus: BF4T Assay for Keratin 818 Biomarker Activity (AID 2284266); details: primary human bronchial epithelial cells with fibroblasts
Outline: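 Co-culture of human bronchial epithelial cells and dermal fibroblasts, chemical exposure 24 h. Keratin 8/18 measured by ELISA; positive-direction fit vs DMSO. SRB total protein run in parallel cultures for cytotoxicity.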

Measured: AC50

FC(F)(I)C(F)(F)C(F)(F)C(F)(F)C(F)(F)C(F)(F)I
inactive: [1] | [4] | [13] | [14]
active: [2] 9.38 µM [middle of 5 runs] | [3] 6.79 µM [middle of 5 runs] | [4] 14 µM and 10.1 µM | [5] 5.16 µM [middle of 5 runs] | [6] 6.91 µM [middle of 5 runs] | [7] 39.8 µM [middle of 5 runs] | [8] 6.35 µM [middle of 5 runs] | [9] 6 µM [middle of 5 runs] | [10] 37.9 µM [middle of 5 runs] | [11] 8.19 µM [middle of 5 runs] | [12] 8.32 µM [middle of 5 runs] | [13] 15 µM and 16.4 µM and 15.6 µM | [14] 6.21 µM | [15] 14.9 µM [middle of 5 runs] | [16] 22.7 µM [middle of 5 runs] | [17] 7.74 µM [middle of 5 runs]

C=C(C)C(=O)OCCC(F)(F)C(F)(F)C(F)(F)C(F)(F)C(F)(F)C(F)(F)F
inactive: [1] | [2] | [3] | [4] | [5] | [6] | [7] | [8] | [18] | [9] | [10] | [11] | [12] | [19] | [13] | [14] | [15] | [16] | [17] | [20]

NCC(F)(F)C(F)(F)C(F)(F)C(F)(F)C(F)(F)C(F)(F)C(F)(F)F
inactive: [1] | [2] | [3] | [4] | [5] | [6] | [7] | [8] | [18] | [9] | [10] | [11] | [12] | [19] | [13] | [14] | [15] | [16] | [17] | [20]
active: [5] 12.1 µM | [8] 13.5 µM | [12] 220 nM

CCCCCCCCCCCCCC[N+](C)(C)C
active: [1] 5.43 µM | [9] 3.69 µM | [13] 9.47 µM | [17] 28.4 µM

Source: PubChem BioAssay (EPA / NIEHS)
